The source made the active and inactive calls. How the calls were made is not given here.
biological target: Pantothenate synthetase (Mycobacterium tuberculosis (strain ATCC 25618 / H37Rv)) (UniProt P9WIL5); assay: Coupled enzyme confirmation of inhibitors against recombinant Mtb PanC (AID 375); details: coupled enzyme assay; at 10 µM, active compounds read high;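 further: 0% = full reaction with vehicle and 100% = no enzyme background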
Sequence (P9WIL5 whole entry, looked up): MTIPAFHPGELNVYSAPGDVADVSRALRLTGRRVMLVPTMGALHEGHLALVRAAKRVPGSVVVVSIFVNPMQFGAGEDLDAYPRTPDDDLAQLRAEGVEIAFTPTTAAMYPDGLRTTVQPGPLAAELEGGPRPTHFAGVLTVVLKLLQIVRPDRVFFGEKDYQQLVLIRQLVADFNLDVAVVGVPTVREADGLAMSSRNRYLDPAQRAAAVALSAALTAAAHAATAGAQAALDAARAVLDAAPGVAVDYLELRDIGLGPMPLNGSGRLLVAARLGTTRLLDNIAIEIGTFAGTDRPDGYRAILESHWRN

Q: For CCc1cccc(NC(=O)C2CCCN(S(=O)(=O)c3c(C)[nH]c(=O)[nH]c3=O)C2)c1 (stereo not given), which inhibition is on record?
A: Its inhibition is 4% (inactive).

Q: Which inhibition does the source give for COc1ccc(C2C(C(=O)c3sc(C)nc3C)=C(O)C(=O)N2CCN(C)C)cc1 (stereo not given) here?
A: The inhibition was 9% (inactive).

Q: With Cc1onc(-c2ccccc2)c1C(=O)N1CCN(C(=O)c2ccco2)CC1 as the molecule, how does the inhibition read?
A: Its inhibition is 0% (inactive).

Q: For CCOC(=O)C1=C(C)NC(C)=C(C(=O)OCC)C1C(=O)OC1CCOC1=O (stereo not given), which inhibition is on record?
A: The inhibition was 13% (inactive).

Q: COc1ccc(CN(Cc2nc3ccccc3c(=O)[nH]2)C(=O)NC2CCCCC2)cc1 was tested. Which inhibition did it give?
A: The inhibition was 5% (inactive).

Q: How did the inhibition turn out when CC(O)c1c(OCc2ccccc2)ncnc1OCc1ccccc1 (stereo not given) was run?
A: The inhibition was 0% (inactive).

Q: Which inhibition does the source give for COc1ccc(OCC(=O)N2CC3(C)CC2CC(C)(C)C3)cc1 (stereo not given) here?
A: The inhibition was 0% (inactive).

Q: CCCCN(C)C(=O)CS(=O)(=O)Cc1nc(-c2cccc(OC)c2)oc1C was tested. Which inhibition did it give?
A: Its inhibition is 0% (inactive).

Q: Which inhibition does the source give for COc1ccc(OC)c(CNC(=O)COc2cc(=O)n(C)c3ccccc23)c1 here?
A: The inhibition was 0% (inactive).

Q: Which inhibition does the source give for CC(=O)[C@H]1[C@H](C#N)C[C@H]2[C@@H]3CC=C4C[C@@H](O)CC[C@]4(C)[C@H]3CC[C@@]21C here?
A: The inhibition was 0% (inactive).

Q: For Cc1cc(C(=O)Nc2ccc(S(=O)(=O)Nc3onc(C)c3C)cc2)cs1, which inhibition is on record?
A: The inhibition was 4% (inactive).

Q: CC(=O)N(C(C)=O)c1cccc2c(N(C(C)=O)C(C)=O)cccc12 was tested. Which inhibition did it give?
A: The inhibition was 1% (inactive).

Q: How did the inhibition turn out when CCC(CC)C(=O)Nc1cccc(C(=O)NCc2ccco2)c1 was run?
A: The inhibition was 6% (inactive).

Q: For CC(=NCC1CCNCC1)C1=C(O)CC(C)(C)CC1=O, which inhibition is on record?
A: The inhibition was 0% (inactive).

Q: How did the inhibition turn out when Cc1onc(-c2c(Cl)cccc2Cl)c1C(=O)N1CCc2ccccc21 was run?
A: Its inhibition is 0% (inactive).

Q: With O=c1[nH]c(=O)n([C@H]2C[C@H](O)[C@@H](CO)O2)cc1F as the molecule, how does the inhibition read?
A: Its inhibition is 0% (inactive).

Q: Which inhibition does the source give for CCOC(=O)c1sc2nc(SCC#N)n(CCCN3CCCC3=O)c(=O)c2c1C here?
A: The inhibition was 0% (inactive).

Q: How did the inhibition turn out when O=C(Nc1ccc2c(c1)OCO2)c1cccc(Cl)c1 was run?
A: Its inhibition is 0% (inactive).

Q: For O=C(OCC(=O)N1CCCCCC1)c1cccs1, which inhibition is on record?
A: The inhibition was 0% (inactive).

Q: For CC1Cc2nc(SCC(=O)Nc3ccc(F)cc3F)n(C)c(=O)c2S1 (stereo not given), which inhibition is on record?
A: The inhibition was 0% (inactive).

Q: Which inhibition does the source give for O=C1CN(C(=O)COC(=O)C23CC4CC(CC(O)(C4)C2)C3)c2ccccc2N1 here?
A: The inhibition was 19% (inactive).

Q: For O=C(c1ccc2c(c1)[nH]c(=S)n1c3ccccc3nc21)N1CCN(c2ncccn2)CC1, which inhibition is on record?
A: Its inhibition is 8% (inactive).

Q: Which inhibition does the source give for CCN(CC)CCOC(=O)C1(C2CCCCC2)CCCCC1 here?
A: The inhibition was 0% (inactive).

Q: For CCSC1=C(C#N)C(c2cccc(OC)c2)CC(=O)N1 (stereo not given), which inhibition is on record?
A: The inhibition was 6% (inactive).

Q: CC(C)COC(=O)C1[C@H]2C(=O)N(Cc3cccs3)C[C@]23C=C[C@H]1O3 (stereo not given in full) was tested. Which inhibition did it give?
A: The inhibition was 1% (inactive).

Q: How did the inhibition turn out when COc1ccc(C)cc1NC(=O)CSc1nnnn1Cc1ccccc1 was run?
A: The inhibition was 2% (inactive).

Q: For Cc1cccc(N=C2NC(=O)CS2)c1C, which inhibition is on record?
A: Its inhibition is 0% (inactive).

Q: O=C1CSC(c2cn(-c3ccccc3)nc2-c2ccccc2)N1Cc1ccco1 (stereo not given) was tested. Which inhibition did it give?
A: The inhibition was 4% (inactive).

Q: With COC(=O)CCN(C(=O)c1ccc2c(c1)OCO2)c1ccccn1 as the molecule, how does the inhibition read?
A: Its inhibition is 0% (inactive).

Q: For COc1cc(OC)c2c(c1)OC(c1ccc(OC)c(OC)c1)C(O)C2=O (stereo not given), which inhibition is on record?
A: The inhibition was 1% (inactive).

Q: For CCOc1ccccc1NC(=O)C1CCCN1C(=O)OCc1ccccc1 (stereo not given), which inhibition is on record?
A: Its inhibition is 0% (inactive).

Q: CCCCOC(=O)Cn1c(=N)n(CCN2CCOCC2)c2ccccc21 was tested. Which inhibition did it give?
A: Its inhibition is 0% (inactive).

Q: How did the inhibition turn out when CCOC(=O)c1cc2c(=O)n3cccc(C)c3nc2n(CC2CCCO2)c1=NC(C)=O (stereo not given) was run?
A: Its inhibition is 7% (inactive).

Q: How did the inhibition turn out when Cc1cc(C(N)=O)c2cc(Br)ccc2n1 was run?
A: The inhibition was 10% (inactive).

Q: With COc1ccc2c(c1)c1c(n2C(C)=O)C(OC(C)=O)=NCC1 as the molecule, how does the inhibition read?
A: The inhibition was 0% (inactive).

Q: Which inhibition does the source give for O=C(CSc1nc(O)cc(=O)n1-c1ccccc1)N1CCCCC1 here?
A: The inhibition was 0% (inactive).

Q: With CCN(CC)CC(C)CNC(=O)CC(C(=O)N1CCc2ccccc21)n1ccnc1 (stereo not given) as the molecule, how does the inhibition read?
A: Its inhibition is 2% (inactive).

Q: O=C(c1ccc(=O)[nH]c1)N(Cc1ccco1)C1(C(=O)NC2CCCC2)CCCCC1 was tested. Which inhibition did it give?
A: Its inhibition is 0% (inactive).

Q: With CS(=O)(=O)Nc1ccc(S(=O)(=O)Nc2nccs2)cc1 as the molecule, how does the inhibition read?
A: The inhibition was 0% (inactive).

Q: How did the inhibition turn out when O=C1c2ccccc2-c2ccc(C(=O)N3CCOCC3)cc21 was run?
A: Its inhibition is 0% (inactive).

Reference: PubChem BioAssay
